The list is not random: actives were taken first. Their share in the collection is about 2.4%.
D2 ag-1 – D2 dopamine receptor (human) agonism | P14416 | HEK293 T-REx D2 cells, calcium flux agonist mode | activation, % at 2 µM | 0.53% of 340,000 active | AID 485358;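 active = activation over 3 SD above normal in the single-dose calcium agonist read, cut at about 30% in these data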
Target sequence (P14416 whole entry, looked up): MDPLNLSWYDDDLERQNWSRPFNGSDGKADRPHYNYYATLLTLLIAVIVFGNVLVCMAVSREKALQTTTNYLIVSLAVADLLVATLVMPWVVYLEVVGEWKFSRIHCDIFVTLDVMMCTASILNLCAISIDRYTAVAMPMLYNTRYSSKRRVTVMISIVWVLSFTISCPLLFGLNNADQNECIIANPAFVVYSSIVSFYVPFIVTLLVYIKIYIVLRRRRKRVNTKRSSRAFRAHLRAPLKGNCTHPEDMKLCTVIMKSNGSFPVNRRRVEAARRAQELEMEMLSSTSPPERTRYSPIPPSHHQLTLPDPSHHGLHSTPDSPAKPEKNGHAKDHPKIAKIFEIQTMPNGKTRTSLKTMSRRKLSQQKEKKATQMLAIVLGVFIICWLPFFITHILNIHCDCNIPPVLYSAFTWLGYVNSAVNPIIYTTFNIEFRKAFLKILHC
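HEK293 Trex D2 cells, tetracycline-induced, o/n 30 C 5% CO2; no-wash Ca dye, RT 30–90 min; 10-cycle baseline, 23 nl cpd added, kinetic Ca read 180 s; agonist hits = positive Ca response.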
D2 PAM-1 – D2 dopamine receptor (human) potentiation; P14416; HEK293 T-REx D2, calcium flux, EC20 dopamine potentiation; potentiation, % at 10 µM; 0.34% of 340,000 active; AID 485347;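 active = potentiation over 3 SD above the plate norm, cut at about 30% in these data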
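Primary screen. Calcium kinetics in induced HEK293 T-REx D2 cells: compound pre-addition 180 s, EC20 dopamine, 180 s more.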
D2 PAM-2 – positive allosteric modulators of human D2 dopamine receptor. potentiation, % (test concentration not listed). P14416. AID 624464. 0.23% of 360,000 active. DiscoveRx D2 beta-arrestin cells, luminescence, 90 min; 100% = 57 uM dopamine signal; in the data active = potentiation above about 50%; inconclusive = mostly about 30% to 49%
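D2 cells co-treated with compound plus 50 nM dopamine (EC20) for 90 min at 37 deg C to detect potentiation. Beta-arrestin recruitment was read as enzyme-fragment luminescence after 1 h at ambient temperature. Full response was set by 57 uM dopamine.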
D2 antag – antagonizes the human D2 dopamine receptor; P14416; HEK293 TREx D2 cells, calcium flux, dopamine EC80; inhibition, % at 10 µM; 2% of 340,000 active; in the data active = inhibition above about 30%; inactive = below that, where a call was filed
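Measurement of antagonist activity uses fluorescent calcium dye in inducible HEK293 T-REx D2 cells: 10 s baseline, compound addition with 180 s read, EC80 dopamine addition with a further 180 s read.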
D2 ag-2 – human D2 receptor agonism in beta-arrestin assay; P14416; DiscoveRx PathHunter D2 beta-arrestin, luminescence, 90 min; 100% = 57 uM dopamine signal; activation, % (no concentration beside the values); 0.084% of 360,000 active; AID 624465; in the data active = activation above about 40%; inconclusive = between about 15% and that limit
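DiscoveRx PathHunter D2 beta-arrestin cells (2,100/well) attached overnight, then compound-stimulated 90 min at 37 C in HBSS/10 mM HEPES/0.1% Tween-20 buffer; beta-galactosidase complementation read by luminescence after 1 h at ambient temperature. Dopamine 57 uM final (EC100) as control.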
A number is an active result; i = inactive; ? = inconclusive; nt = not tested or not shown.

SMILES | D2 ag-1 | D2 PAM-1 | D2 PAM-2 | D2 antag | D2 ag-2
COc1cc2oc3cc(C#Cc4ccc(N)cc4)ccc3c(=O)c2cc1OC | nt | nt | i | nt | i
CCCCCCNCc1ccc(Br)cc1 | i | i | i | 30 | i
N#Cc1c(/N=C/C=C/c2ccccc2)sc2c1CCCC2 | i | 30.6 | i | i | ?
O=c1oc(-c2ccc(O)c(O)c2)cc2cc(O)cc(O)c12 | nt | nt | 51.3 | nt | ?
O=C(NCc1ccccc1)c1ccc(-c2ccccc2F)o1 | i | 32 | i | i | i
CCOC(=O)/C(=C\C=C1/Sc2cc(OCC)c(OCC)cc2N1CC)C(C)=O | 100 | i | i | 65 | i
Cc1ccc(NC(=O)CCc2nnc3n(CC(C)C)c(=O)c4ccccc4n23)cc1C | nt | i | nt | nt | nt
C#CCn1c(=NC(=O)c2ccc(S(=O)(=O)N3CCCc4ccccc43)cc2)sc2cc(S(N)(=O)=O)ccc21 | i | i | i | 47.5 | i
CCCCNC(=O)c1ccc2c(c1)N(C)C(=O)c1ccccc1S2 | i | i | i | i | i
COCCN1C(=O)/C(=C/c2ccc(N3CCCC3)cc2)SC1=S | 41 | i | i | i | i
O=c1cc(-c2c(F)c(F)c(F)c(F)c2F)oc2c(F)c(F)c(F)c(F)c12 | i | i | nt | 56 | nt
CC(=O)c1cccc(N2C(=O)CN(S(C)(=O)=O)CC2(C)C(=O)NC2CCCC2)c1 (configuration not stated) | i | i | nt | nt | nt
O=c1c2nnn(-c3cccc(F)c3)c2ncn1Cc1ccccn1 | i | i | i | 33.9 | i
CC(=O)Nc1ccc(S(=O)(=O)NCC2CCCO2)cc1 (configuration not stated) | nt | nt | i | nt | i
Cc1cc(NNC(=O)c2ccccc2)nc(NNC(=O)c2ccccc2)n1 | i | i | i | 34 | i
Cc1ccccc1NC(=O)Cc1nc(COC(=O)CCc2ccccc2)cs1 | i | i | i | i | i
COc1ccc(C2OC[C@H]3O[C@H](O)[C@H](NC(C)=O)[C@@H](O)[C@@H]3O2)cc1 (some centres not stated) | i | i | i | 52.9 | i
CCOC(=O)C1CCCN(C(=O)c2ccc3c(c2)N(Cc2ccc(Cl)cc2)C(=O)c2ccccc2S3=O)C1 (configuration not stated) | nt | i | nt | nt | nt
CC(C(=O)N1CCc2ccccc21)N(C)CC(=O)Nc1cccc(F)c1 (configuration not stated) | i | i | i | 38.9 | i
CCN1CCCC1CNC(=O)c1ccccc1Cl (configuration not stated) | nt | nt | i | nt | i
COc1ccc(NC(=O)/C=C/c2cc(Br)ccc2OC)cc1 | i | i | i | 49 | i
CC(C)CCOC(=O)C1C2C=CC3(CN(Cc4cccs4)C(=O)C13)O2 (configuration not stated) | i | i | i | 33 | i
Cc1ccc(NC(=O)c2nc(S(C)(=O)=O)ncc2N(Cc2ccc(C(C)(C)C)cc2)Cc2ccco2)cc1C | i | nt | nt | nt | nt
COc1ccc(N(CC(=O)N2CCN(c3ccccc3)CC2)S(=O)(=O)c2c(C)nn(C)c2C)cc1 | i | i | nt | nt | nt
Cc1cc(C)c2c(n1)nn1c(C)c(CCC(=O)Nc3ccc(C)c(Cl)c3)c(C)nc21 | nt | i | nt | nt | nt
SMILES | D2 ag-1 | D2 PAM-1 | D2 PAM-2 | D2 antag | D2 ag-2
COc1ccc(-c2noc(CCC(=O)NCCCN3CCC(Cc4ccccc4)CC3)n2)cc1 | nt | nt | i | nt | i
Cc1ccc(N2CCN(CCc3nc4cc(NS(C)(=O)=O)ccc4n3C)CC2)cc1 | i | i | i | i | i
Cc1nc2nc(NCc3ccccc3Cl)[nH]n2c(=O)c1Cc1ccccc1 | i | i | nt | nt | nt
CCN(CC)c1ccc(/C=C/C(=O)C2C(=O)C=C(C)OC2=O)cc1 (configuration not stated) | 83 | nt | i | 50 | i
CN1/C(=C\C(=O)C[n+]2ccc(C(=O)c3ccccc3)cc2)C(C)(C)c2ccccc21 | i | i | 53 | i | i
C=CC[C@@H]1C=C[C@H](O/N=C/[C@@H](NS(=O)(=O)c2ccc(C)cc2)[C@H](C)/C=C/CC(=O)OC)[C@@H](CO)O1 | i | i | nt | 31 | nt
CC(=O)N1CCc2c(sc3c2c(=O)n(-c2ccccc2)c(=O)n3Cc2cccc(C(F)(F)F)c2)C1 | i | i | nt | nt | nt
N#Cc1c(-c2ccco2)nc(SCc2ccc(F)cc2)[nH]c1=O | i | i | i | i | i
CCOC(=O)c1cc(-c2ccccc2)n(CCC(=O)Nc2ccc(C(F)(F)F)cc2)c1C | i | i | nt | nt | nt
COc1ccc(NC(=O)CN2C(=O)COc3ccc(S(=O)(=O)N4CCCCC4)cc32)cc1Cl | i | i | nt | nt | nt
COC(=O)c1sccc1NC(=O)c1ccc(C)s1 | i | 33.0 | i | 32.8 | i
CC(C)(C)OC(=O)N1CCC(c2c(C(=O)N3CCN(c4ccc(Cl)cc4)CC3)cnn2-c2ccc(F)cc2F)CC1 | i | i | nt | nt | nt
Nc1ccc(C(=O)N/N=C2\CCCc3c2[nH]c2ccccc32)cc1 | nt | nt | i | nt | i
CCOc1ccc(NC(=O)CCn2c(=O)[nH]c3ccsc3c2=O)cc1 | i | 36.5 | i | i | i
CC(NC(=O)Nc1cc(Cl)ccc1Cl)c1c(-n2cccc2)sc2c1CCCC2 (configuration not stated) | nt | i | nt | nt | nt
Cc1c(O)ccc(NC(=O)/C=C/c2ccccc2)c1C | i | i | i | 35 | i
COc1cccc2sc3cc(C#CC4(O)CCCCC4)ccc3c(=O)c12 | nt | nt | i | nt | ?
COc1ccccc1N1CCN(S(=O)(=O)CCNC(=O)COc2ccccc2)CC1 | nt | nt | i | nt | i
CCCCCCCCOc1ccc(C2CC(=O)NC2=O)cc1 (configuration not stated) | i | i | i | i | i
COc1cc(/C=C2/CCC/C(=C\c3cc(O)c(OC)c(Cl)c3)C2=O)cc(Cl)c1O | i | 38 | i | i | i
CC(C)(C)c1ccc(C(=O)N2CC(=O)Nc3ccc(F)cc3C2c2ccc(F)cc2)cc1 (configuration not stated) | i | i | nt | nt | nt
COc1cc(-c2noc(-c3ccc(N(C)C)c([N+](=O)[O-])c3)n2)cc(OC)c1OC | i | i | nt | nt | nt
CCOC(=O)C1C(=O)C=C(/C=C/c2ccc(N(C)C)cc2)CC1c1ccccc1 (configuration not stated) | 52.0 | i | i | 33.3 | i
CC1(C)Oc2ccc(C(=O)NC3CCCC3)cc2N(CC(=O)NC2CCCCC2)C1=O | i | i | i | 51.9 | i

Screening results (PubChem)
